Screens from PubChem.
Tau fibril FP: inhibitors of human tau fibril formation; P10636; K18 P301L tau heparin fibrillization, Alexa594 FP, 6 h; Potency, µM (titrated, usually from 57.7 µM), for inactives: at the top dose activity, negative = inhibition, actives largely listed as inhibitors; actives 0.39% (n = 280,000); AID 1468; note: potency is the fitted concentration of half-maximal effect; nearly all actives have a fitted effect of over 55% in size
Target sequence (P10636 561-689 P618L limits assumed): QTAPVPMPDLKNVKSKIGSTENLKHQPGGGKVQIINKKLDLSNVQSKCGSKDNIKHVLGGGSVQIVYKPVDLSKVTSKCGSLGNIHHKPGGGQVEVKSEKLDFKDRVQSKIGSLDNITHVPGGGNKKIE
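Quantitative HTS format: compounds meet 15 uM recombinant K18 P301L tau and Alexa 594-tau tracer in 100 mM sodium acetate pH 7; 20 uM heparin triggers fibrillization at 37 C over 6 hr; FP gives the signal.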
G9a block: blocks human histone lysine methyltransferase G9a; AID 504332; Q96KQ7; actives 8.8% (n = 350,000); Potency, µM (titrated, usually from 102 µM), for inactives: at the top dose activity, negative = inhibition, most hits filed as inhibitors; G9a H3K9 monomethylation, AlphaScreen, 2 h; note: potency is the fitted concentration of half-maximal effect; nearly all actives have a fitted effect of over 75% in size
Target sequence (Q96KQ7 913-1193 limits assumed): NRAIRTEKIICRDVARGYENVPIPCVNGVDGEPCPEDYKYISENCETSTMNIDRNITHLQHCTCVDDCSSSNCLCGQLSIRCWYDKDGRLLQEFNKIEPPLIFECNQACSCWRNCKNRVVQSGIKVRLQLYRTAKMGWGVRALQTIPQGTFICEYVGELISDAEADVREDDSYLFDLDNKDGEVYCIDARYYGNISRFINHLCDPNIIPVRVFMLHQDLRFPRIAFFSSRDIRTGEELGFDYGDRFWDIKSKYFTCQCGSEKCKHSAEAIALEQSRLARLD
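G9a (20 nM) was preincubated 15 min with compound, then reacted 2 h at room temperature with 500 nM biotin-H3K9 peptide and 20 µM SAM. Monomethyl-H3K9 detected by AlphaScreen using anti-H3K9me1 antibody.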
Sfp PPTase inh: inhibitors of Bacillus subtilis Sfp phosphopantetheinyl transferase. actives 3.5% (n = 310,000). Potency, µM, inactives show largest response in the series, negative = inhibition, actives largely listed as inhibitors. Biochemical Sfp PPTase activity, qHTS. Q9F4F7;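 note: the enzyme is Sfp with the accession as filed and its product quenches rhodamine fluorescence; potency is the fitted concentration of half-maximal effect; 0% = enzyme reaction without inhibitor and -100% = no enzyme wells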
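Fluorescence-quenching assay: 15 nM Sfp-PPTase preincubated 15 min at room temperature with compound, then 5 uM rhodamine-CoA and 12.5 uM BHQ-2-labelled YbbR peptide added. Fluorescence (ex 525/em 598 nm) read at start and after 30 min; difference gives rate.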
Tau fluor cs: counter-screen for tau fibril formation inhibitors; tau K18 P301L Alexa594 fluorescence, heparin fibrillization; Potency, µM (series often up to 57.7 µM), without a hit: top-dose activity change, negative = decrease; actives 0.93% (n = 280,000); note: potency is the fitted concentration of half-maximal effect; nearly all actives have a fitted effect of over 55% in size
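Human tau K18 P301L (15 uM unlabeled, 0.24 uM Alexa 594-labeled) in 100 mM sodium acetate pH 7 with 20 uM heparin, 6 hr at 37 C. ThT 30 uM added, 1 hr ambient; Alexa 594 FP and total fluorescence read at 555/632 nm.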
Coupling enz: counter-screen for Giardia aldolase inhibitors: coupling enzyme system. actives 0.67% (n = 290,000). coupling enzyme system counterscreen, AmpLite Red fluorescence. AID 2472. activity change, negative = inhibition, % at 58.2 µM, hits read low; in the data active = activity change below about -30%
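Activity here indicates interference with the coupling reaction, not aldolase inhibition. Compounds at 57.5 uM final met coupling enzymes for 10 min at RT; substrate and AmpLite Red detection followed, with a 525/598 nm fluorescence read after 20 min.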
Tau fibril ThT: tau fibrillization inhibition (ThT binding); recombinant tau K18 P301L (four-repeat tau fragment), heparin-induced fibrillization, ThT fluorescence; AID 1460; actives 2.1% (n = 270,000); P10636; Potency, µM (series often up to 57.4 µM), for the others: top-dose activity, negative = inhibition, most hits filed as inhibitors; note: potency is the fitted concentration of half-maximal effect; nearly all actives have a fitted effect of over 55% in size
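In this qHTS, human K18 P301L tau is incubated with compound and heparin for 6 hr at 37 C, and Thioflavin T fluorescence then reports fibril load.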
* marks the source's active call; other numbers are inactive results; ? = inconclusive; nt = not tested or not shown; [ ] = another dose, or the depositor's remark. Shown are actives, neighbours in structure and some others; about 11% of the full set was active somewhere. Unless noted, calls come from the whole dose curve; as a rule, active = well fitted curve in the direction sought with a large enough effect; inconclusive = small, poorly fitted or top-dose-only effect, or another doubt; inactive = no such curve, though single readings can be large; an effect the other way counts as inactive or inconclusive. Unless noted, % is set by controls: 0 for no effect and ±100 for the full control effect.

SMILES	Tau fibril FP	G9a block	Sfp PPTase inh	Tau fluor cs	Coupling enz	Tau fibril ThT
CCN1CCN(c2cc(C)c3cc(NC(=S)N4CCCCC4)ccc3n2)CC1	2%	45µM*	-10%	?	-7	?
CCN(CC(=O)NCc1ccc(Cl)cc1)C(=O)COc1cccc(C(F)(F)F)c1	nt	-28%	nt	nt	nt	nt
CCN1CCN(CC(=O)Nc2nc3ccc(OC)cc3s2)CC1	-1%	2µM*	89µM*	-4%	1	-10%
O=C(Nc1nnc(CCN2CCOCC2)s1)c1ccccc1	-9%	45µM*	?	-11%	-3	-8%
CN(CC(=O)Nc1ccc(Cl)c(C(F)(F)F)c1)C(=O)c1cc(=O)c2ccccc2o1	nt	23%[12.7 µM]	nt	nt	nt	nt
COc1ccccc1NC(=O)C1CCN(S(=O)(=O)c2ccc3[nH]c4c(c3c2)CCCCC4)CC1	0%	3.5µM*	nt	?	nt	-4%
Clc1ccc(OCc2nnc(SCCN3CCCCC3)n2Cc2ccco2)cc1	3%	?	25µM*	-3%	-1	-3%
CCc1ccccc1NC(=O)CCS(=O)(=O)c1ccc(OC)cc1	nt	14µM*	-16%	nt	1	nt
CNc1ccc(Br)cc(C(=O)/C=C/c2ccc(OC)cc2)c1=O	?	10µM*	?	?	-29	14µM*
COc1cc(C2C3=C(CC(c4ccco4)CC3=O)Nc3ccccc3N2C(C)=O)cc(OC)c1OC (stereo not drawn)	4%	?	18µM*	-2%	-10	-13%
O=c1[nH]c(=S)[nH]cc1S(=O)(=O)c1cccc(Cl)c1	nt	40µM*	-26%	nt	15	nt
Cc1ccc(N/N=C/c2ccc(N3CCOCC3)cc2)cc1C	8%	2.5µM*	?	-21%	-2	?
Cc1cccc(S(=O)(=O)NNC(=O)Cc2cccn2C)c1	5%	50µM*	12%	-3%	0	-9%
Cc1cccc(-c2n[nH]c(=S)n2-c2ccccc2)c1[N+](=O)[O-]	1%	2.2µM*	2%	2%	0	0%
O=C(Nc1ccccc1)N1CCC2(CC1)CCN(S(=O)(=O)c1ccccc1)CC2	nt	5%[12.7 µM]	-8%	nt	-1	nt
CCOC(=O)Cn1c(=O)n(-c2ccccc2OC)c2nc(-c3ccccc3C)nc(C(N)=O)c21	-6%	1%[59 µM]	nt	-7%	nt	-1%
N=C1CCC(=N)c2c1c(O)c1ccccc1c2O	25µM*	nt	?	?	-32*	13µM*
Cc1ccc(S(=O)(=O)NCCC(=O)OCC(=O)N2CCCC2=O)cc1C	nt	-3%	nt	nt	nt	nt
Fc1cccc(CNc2ncnc3ccc(-c4ccoc4)cc23)c1	nt	11%[12.7 µM]	nt	nt	nt	nt
CCOc1ccc(S(=O)(=O)Nc2cccc(-c3ccc(N4CCC(C)CC4)nn3)c2)cc1	-1%	25µM*	nt	-17%	nt	8%
O=C(Cc1ccc(Cl)cc1)Nc1cccc(S(=O)(=O)N2CCCCC2)c1	nt	4%[59 µM]	nt	nt	nt	nt
CC(=O)N1c2ccccc2C(=O)C1N1CCN(c2cc(Cl)ccc2C)CC1 (stereo not drawn)	-4%	7.9µM*	nt	-12%	nt	-12%
Cc1ccccc1-c1cccc([C@@H]2C[C@H]3CN(Cc4cccnc4)C(=O)[C@]34CCCN24)c1	-2%	50µM*	0%	11%	5	-5%
COc1ccc(Cl)cc1Nc1nc(-c2sc(NC(=O)C(C)(C)C)nc2C)cs1	?	?	-10%	?	3	?
O=C(O)C1CCN(C(=O)c2ccccc2Cl)CC1	2%	3%[59 µM]	3%	-4%	5	2%
SMILES	Tau fibril FP	G9a block	Sfp PPTase inh	Tau fluor cs	Coupling enz	Tau fibril ThT
Cc1nc2ccc(S(=O)(=O)N(CC(=O)Nc3ccc(Cl)cc3)Cc3ccccc3)cc2s1	-20%	-1%[59 µM]	nt	-30%	nt	5%
CCC(CC)C(=O)NCCc1cc2ccc(OC)cc2[nH]c1=O	3%	13%	6%	-1%	3	0%
CCN1CCN(c2cc(C)c3cc(NC(=S)N4CC(C)CC(C)C4)ccc3n2)CC1 (stereo not drawn)	9%	35µM*	0%	?	-1	?
CCc1ccc(C2CC(=O)N3CN(c4ccccc4)CSC3=C2C#N)cc1 (stereo not drawn)	?	0.89µM*	2µM*	?	-19	32µM*
COc1cc(/C=C2/C(=O)NN(c3ccc(F)cc3)C2=O)cc(Cl)c1O	nt	28µM*	45µM*	nt	1	nt
CCc1nnc(NC(=O)c2ccc3ccccc3n2)s1	8%	50µM*	?	4%	-28	?
Cn1ncc(Cl)c1C(=O)N/N=C/c1cccc(OC2CSC2)c1	-5%	1%	7%	-5%	-40*	1%
Cc1ccc(CN(Cc2ccco2)C(=S)NCC(=O)NC2CC2)cc1	-7%	18µM*	50µM*	-7%	0	-2%
CCCOc1ccc(C(=O)Nc2cc(S(=O)(=O)N3CCOCC3)ccc2N2CCOCC2)cc1	nt	4%[12.7 µM]	nt	nt	nt	nt
Nn1cnc2c(c1=O)C1(CCCCC1)Cc1ccccc1-2	6%	0%[59 µM]	8%	-12%	-1	-4%
Brc1cccc(Nc2nc(-c3cccnc3)cs2)c1	nt	nt	-6%	nt	-2	nt
COc1cc(-c2c(C#N)c(N)nc3[nH]c(=S)[nH]c(=O)c23)ccc1O	nt	71µM*	-17%	nt	2	nt
Cc1nnc(N2CCC(C(=O)NCCc3ccccc3Cl)CC2)c2nn(-c3ccccc3)c(C)c12	4%	-28%[59 µM]	nt	4%	nt	-5%
Nc1[nH]nc2c1NN(c1ccc(Cl)cc1Cl)N2	?	?	-7%	?	0	3.5µM*
Fc1ccc(NC(=S)Nc2ccc3nccnc3c2)cc1	0%	40µM*	?	-12%	-20	?
CC(=Nc1ccc(O)cc1)c1sc2ccccc2c1O	13%	10µM*	-16%	?	1	4.5µM*
CC(C)Cc1ccc(CN2CCCC(NC(=O)CCN3CCCO3)C2)cc1 (stereo not drawn)	nt	79µM*	3%	nt	nt	nt
O=C(CN1CCN(Cc2ccccc2Cl)C1=O)NCc1ccccc1Cl	6%	12%[59 µM]	nt	-8%	nt	-9%
COc1ccccc1C(=O)OCc1cc(=O)n2nc(C3CCCCC3)sc2n1	5%	-13%[59 µM]	nt	6%	nt	-17%
CCC(=O)NC(=S)NNC(=O)c1ccc(NC(=O)c2ccccc2)cc1	-9%	7.1µM*	-24%	-11%	-1	?
O=S(=O)(c1ccc(F)cc1)c1nc(-c2ccc(F)cc2)oc1NCCN1CCOCC1	-10%	50µM*	-5%	-20%	1	-10%
CCOC(=O)C1=C(C)N=c2s/c(=C\c3cc(OC)c(OC)c(OC)c3)c(=O)n2C1/C=C/c1ccccc1 (stereo not drawn)	-9%	18%	5%	-11%	2	-16%
CCc1ccccc1NC(=O)c1cc(S(=O)(=O)N(CC)c2ccccc2)ccc1F	2%	6%[59 µM]	nt	-20%	nt	-12%
CCN(CC)CCN(C(=O)c1ccc2ncsc2c1)c1nc2cc3c(cc2s1)OCO3	nt	nt	35µM*	nt	-4	nt
Cc1ccc(C)c(-n2c(-c3ccncc3)n[nH]c2=S)c1	1%	16µM*	1%	-4%	2	nt
